High-throughput results (PubChem BioAssay)
Compounds with a hit are over-represented: about 0.65% of the library has one in this group of screens.
TcdB GH inh: blocks C. difficile toxin B glycohydrolase activity; inhibition, % at 9.99 µM; P18177; TcdB glycohydrolase enzymatic assay, plate reader; 350,000 compounds, 0.24% hits; AID 652162; in the data active = inhibition above about 10%
Target sequence (P18177 whole entry, looked up): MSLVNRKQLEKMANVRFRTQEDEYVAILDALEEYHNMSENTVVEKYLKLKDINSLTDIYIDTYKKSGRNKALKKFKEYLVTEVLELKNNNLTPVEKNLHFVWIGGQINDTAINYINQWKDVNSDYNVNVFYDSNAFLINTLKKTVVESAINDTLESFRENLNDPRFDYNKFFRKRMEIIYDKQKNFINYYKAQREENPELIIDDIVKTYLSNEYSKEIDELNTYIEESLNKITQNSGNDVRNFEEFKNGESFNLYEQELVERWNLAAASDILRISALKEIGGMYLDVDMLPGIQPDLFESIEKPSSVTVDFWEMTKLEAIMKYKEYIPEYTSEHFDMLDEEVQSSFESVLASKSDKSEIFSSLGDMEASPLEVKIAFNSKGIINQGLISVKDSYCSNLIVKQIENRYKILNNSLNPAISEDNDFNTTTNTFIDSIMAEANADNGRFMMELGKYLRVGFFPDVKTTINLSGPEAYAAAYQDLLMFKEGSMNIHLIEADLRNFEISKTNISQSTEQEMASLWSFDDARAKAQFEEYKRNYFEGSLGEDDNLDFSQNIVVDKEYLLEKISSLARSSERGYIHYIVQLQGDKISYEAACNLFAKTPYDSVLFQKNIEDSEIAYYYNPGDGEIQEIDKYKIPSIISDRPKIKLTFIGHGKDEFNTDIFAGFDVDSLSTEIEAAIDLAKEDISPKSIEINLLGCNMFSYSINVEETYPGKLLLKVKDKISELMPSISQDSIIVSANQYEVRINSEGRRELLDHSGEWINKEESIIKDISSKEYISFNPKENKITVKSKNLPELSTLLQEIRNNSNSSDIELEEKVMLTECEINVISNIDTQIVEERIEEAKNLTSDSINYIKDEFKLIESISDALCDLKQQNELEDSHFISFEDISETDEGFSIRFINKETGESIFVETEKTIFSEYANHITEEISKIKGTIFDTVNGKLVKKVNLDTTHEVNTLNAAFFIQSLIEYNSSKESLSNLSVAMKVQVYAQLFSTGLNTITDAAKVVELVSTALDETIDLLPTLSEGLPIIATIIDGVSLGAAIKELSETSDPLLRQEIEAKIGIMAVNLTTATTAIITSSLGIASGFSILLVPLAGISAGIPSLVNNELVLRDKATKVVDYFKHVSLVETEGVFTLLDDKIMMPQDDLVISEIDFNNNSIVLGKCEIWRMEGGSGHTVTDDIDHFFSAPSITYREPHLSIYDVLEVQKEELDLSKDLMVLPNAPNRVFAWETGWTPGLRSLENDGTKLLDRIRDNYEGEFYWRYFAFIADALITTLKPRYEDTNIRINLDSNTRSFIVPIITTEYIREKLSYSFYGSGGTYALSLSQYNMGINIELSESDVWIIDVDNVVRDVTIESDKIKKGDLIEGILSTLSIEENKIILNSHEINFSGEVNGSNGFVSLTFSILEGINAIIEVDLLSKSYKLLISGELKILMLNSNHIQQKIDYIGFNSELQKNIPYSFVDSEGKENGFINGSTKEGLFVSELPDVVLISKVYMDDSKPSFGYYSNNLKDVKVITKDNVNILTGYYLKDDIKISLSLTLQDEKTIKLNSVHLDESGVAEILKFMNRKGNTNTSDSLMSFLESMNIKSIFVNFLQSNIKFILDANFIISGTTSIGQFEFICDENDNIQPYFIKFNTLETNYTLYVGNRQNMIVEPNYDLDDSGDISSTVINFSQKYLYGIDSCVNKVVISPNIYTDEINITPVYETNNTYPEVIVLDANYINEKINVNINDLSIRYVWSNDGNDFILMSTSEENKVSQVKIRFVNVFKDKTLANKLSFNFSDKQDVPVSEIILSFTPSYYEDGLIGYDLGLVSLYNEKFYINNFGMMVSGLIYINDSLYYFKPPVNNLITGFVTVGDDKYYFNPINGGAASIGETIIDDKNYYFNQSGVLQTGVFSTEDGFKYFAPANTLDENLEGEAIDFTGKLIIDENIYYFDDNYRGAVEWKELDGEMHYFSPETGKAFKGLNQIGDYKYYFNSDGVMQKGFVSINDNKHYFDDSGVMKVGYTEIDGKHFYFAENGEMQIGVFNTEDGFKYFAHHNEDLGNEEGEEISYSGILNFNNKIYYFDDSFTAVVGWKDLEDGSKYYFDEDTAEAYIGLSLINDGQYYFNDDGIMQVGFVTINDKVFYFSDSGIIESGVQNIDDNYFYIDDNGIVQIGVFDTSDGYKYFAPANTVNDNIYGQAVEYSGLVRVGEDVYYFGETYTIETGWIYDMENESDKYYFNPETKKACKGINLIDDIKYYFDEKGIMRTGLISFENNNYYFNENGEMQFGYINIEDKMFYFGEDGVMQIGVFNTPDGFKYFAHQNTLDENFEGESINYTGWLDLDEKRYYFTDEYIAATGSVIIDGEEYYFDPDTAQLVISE
BH1578 lux ind: induces V. cholerae light production without autoinducers; V. cholerae BH1578 lux reporter, luminescence, 6 h; activation, % at 18.7 µM; 350,000 compounds, 0.16% hits; AID 588436; in the data active = activation mostly above about 9.7%, no sharp cut-off
UGM FP inh: Mtb UDP-galactopyranose mutase inhibition. P9WIQ1. purified UGM, fluorescence polarization probe displacement. inhibition, % at 10 µM. 320,000 compounds, 0.06% hits; in the data active = inhibition above about 10%, passing the limit was not always enough
Yp Topo-I inh: Y. pestis Topo-I inhibition via cleavage products; Y. pestis Topo-I cleavage product accumulation, plate reader; activity, % at 10 µM; 360,000 compounds, 0.064% hits; in the data active = activity above about 50%, passing the limit was not always enough
PrP UTR inh: inhibition of PrP 5' UTR reporter expression; inhibition, % (no concentration beside the values); cell-based PrP 5' UTR mRNA reporter, plate reader; 340,000 compounds, 0.35% hits; AID 488862; in the data active = inhibition above about 52%
Numbers stand for hits; ! = a repeat was not active.

For Cc1ccc(C)c2sc(NC(=O)c3ccc(N4C(=O)CCC4=O)cc3)nc12 the results were TcdB GH inh 23, BH1578 lux ind inactive, UGM FP inh inactive, Yp Topo-I inh inactive and PrP UTR inh inactive.
`COc1ccc(NC(=O)N[C@H]2CC[C@@H](CCNC(=O)Cc3ccncc3)O[C@H]2CO)cc1` gave TcdB GH inh inactive.
Screening COc1ccc(C)c2sc(NC(=O)c3cccc(N4C(=O)CCC4=O)c3)nc12 returned TcdB GH inh inactive, BH1578 lux ind inactive, UGM FP inh inactive, Yp Topo-I inh inactive and PrP UTR inh inactive.
Screening O=c1c2oc3nc4c(cc3c2ncn1CCCc1ccccc1)CCCC4 returned TcdB GH inh 11, BH1578 lux ind inactive, UGM FP inh inactive, Yp Topo-I inh inactive and PrP UTR inh inactive.
Screening Cc1cc(Cl)ccc1OCC(=O)Nc1ccccc1N1CCOCC1 returned BH1578 lux ind inactive, UGM FP inh inactive, Yp Topo-I inh 53 and PrP UTR inh inactive.
`O=S(=O)(Nc1nc2c(s1)CCCC2)c1ccc2ccccc2c1` gave BH1578 lux ind 17, UGM FP inh inactive, Yp Topo-I inh inactive and PrP UTR inh inactive.
For Cc1c(Nc2cc(=O)oc3ccccc23)c(=O)n(-c2ccccc2)n1C the results were BH1578 lux ind 17, UGM FP inh inactive, Yp Topo-I inh inactive and PrP UTR inh inactive.
`O=C(Nc1ccccc1Cl)c1ccccc1` gave TcdB GH inh inactive, BH1578 lux ind inactive, UGM FP inh inactive, Yp Topo-I inh inactive and PrP UTR inh inactive.
`N#Cc1nc(-c2ccc(OCc3ccccc3)cc2)oc1NCc1cccnc1` gave BH1578 lux ind inactive, UGM FP inh inactive, Yp Topo-I inh inactive and PrP UTR inh inactive.
COc1ccccc1OCCn1cc(/C=C(\C#N)C(=O)NCc2ccco2)c2ccccc21 was read as BH1578 lux ind inactive, UGM FP inh inactive, Yp Topo-I inh inactive and PrP UTR inh inactive.
Screening C[C@@H]1CN([C@H](C)CO)C(=O)c2cc(NC(=O)Nc3ccc(F)cc3)ccc2O[C@H]1CN(C)S(C)(=O)=O returned TcdB GH inh inactive.
N#CCCN(C(=O)COC(=O)c1cc(=O)c2ccccc2o1)c1ccccc1 was read as TcdB GH inh 10, BH1578 lux ind inactive, UGM FP inh inactive, Yp Topo-I inh inactive and PrP UTR inh inactive.
C[C@@H]1CN([C@@H](C)CO)C(=O)c2cc(NC(=O)c3ccncc3)ccc2O[C@@H]1CN(C)C was read as TcdB GH inh inactive.
`Cc1ccccc1[N+](=O)[O-]` gave TcdB GH inh inactive, BH1578 lux ind inactive, UGM FP inh inactive, Yp Topo-I inh inactive and PrP UTR inh inactive.
Screening COCc1cc(C)nc(SCc2ccc(Br)cc2)c1C#N returned TcdB GH inh inactive, BH1578 lux ind inactive, UGM FP inh inactive, Yp Topo-I inh 50 and PrP UTR inh inactive.
COc1cccc(C(=O)COC(=O)c2ccc(NC(=O)c3ccccc3)cc2)c1 was read as TcdB GH inh 22, BH1578 lux ind inactive, UGM FP inh inactive, Yp Topo-I inh inactive and PrP UTR inh inactive.
COc1ccc(C(=O)COC(=O)c2ccc(OC)c(OC)c2)cc1OC was read as TcdB GH inh 42, BH1578 lux ind inactive, UGM FP inh inactive, Yp Topo-I inh inactive and PrP UTR inh inactive.
Screening Cc1cccc(-n2c(=O)c3ccccc3n3c(=S)[nH]nc23)c1C returned TcdB GH inh 12, BH1578 lux ind inactive, UGM FP inh inactive, Yp Topo-I inh inactive and PrP UTR inh inactive.
O=C(Nc1ccccc1F)N1C[C@@H]2N[C@H](C1)C2c1ccc(-c2cccc(F)c2)cc1 (stereo not given in full) was read as TcdB GH inh 24!.
For Cc1cccc(NC(=O)CS(=O)(=O)c2cn(C)c3ccccc23)c1 the results were TcdB GH inh inactive, BH1578 lux ind inactive, UGM FP inh inactive, Yp Topo-I inh inactive and PrP UTR inh inactive.
For Cc1ccccc1Cn1cc(CCC(=O)N2CCOCC2)c2ccccc21 the results were TcdB GH inh inactive, BH1578 lux ind inactive, UGM FP inh inactive, Yp Topo-I inh 54 and PrP UTR inh inactive.
`COc1ccc(C(=O)/C=C/c2ccc(O)cc2)cc1` gave TcdB GH inh inactive, BH1578 lux ind inactive, UGM FP inh inactive, Yp Topo-I inh inactive and PrP UTR inh inactive.
For Nc1ccc(C(=O)c2ccc3c(c2)OCCO3)cc1N the results were TcdB GH inh 14, BH1578 lux ind inactive, UGM FP inh inactive, Yp Topo-I inh inactive and PrP UTR inh inactive.
`COc1cccc(N=Cc2c(O)n(-c3cccc(C)n3)c(=O)c3ccccc23)c1` gave BH1578 lux ind inactive, UGM FP inh inactive, Yp Topo-I inh inactive and PrP UTR inh inactive.
